Assay results: the supplement of paper PMC13380429

Test system: Vero E6 infected with SARS-CoV-2
Assay: inhibition of SARS-CoV-2 cytopathic effect; higher = more antiviral protection, active = above 15
Conditions: 48 h

Measured: inhibition of SARS-CoV-2 cytopathic effect

COCCOC(=O)C1=C(C)NC(C)=C(C(=O)OC/C=C/c2ccccc2)C1c1cccc([N+](=O)[O-])c1 (stereo not given) [cilnidipine]
inactive: 1 nM -1.01% | 8.33 nM -0.52% | 100 nM 0.89% | 833.33 nM 0.38% | 10000 nM 7.9%

CO[C@@]1(NC(=O)C(C(=O)O)c2ccc(O)cc2)C(=O)N2C(C(=O)O)=C(CSc3nnnn3C)CO[C@@H]21 (stereo not given in full) [moxalactam]
inactive: 1 nM 1.45% | 8.33 nM -1.13% | 100 nM -0.85% | 833.33 nM -1.15% | 10000 nM 1.01%

CC1(C)OC[C@@H](COC(=O)CCc2ccc(OC[C@@H](O)CNCCNC(=O)N3CCOCC3)cc2)O1 [landiolol]
inactive: 1 nM -7.81% | 8.33 nM -4.59% | 100 nM -1.18% | 833.33 nM -1.43% | 10000 nM -1.67%

CC(C)[C@@H]1CC[C@@H](C)C[C@H]1O [levomenthol]
inactive: 1 nM 0.46% | 8.33 nM -1.68% | 100 nM 1.02% | 833.33 nM 0.09% | 10000 nM -0.2%

Cc1ccc(C)c(OCCCC(C)(C)C(=O)O)c1 [gemfibrozil]
inactive: 1 nM 0.62% | 8.33 nM -0.19% | 100 nM -0.2% | 833.33 nM 0.31% | 10000 nM -0.46%

O=C1C[C@@]2(C(=O)N1)C(=O)N(Cc1ccc(Br)cc1F)C(=O)c1cccn12 [ranirestat]
inactive: 1 nM 0.68% | 8.33 nM 1.21% | 100 nM 2.23% | 833.33 nM 3.78% | 10000 nM 1.01%
